The source of these data is ChEMBL document CHEMBL4513216, “Probing the Open Global Health Chemical Diversity Library for Multistage-Active Starting Points for Next-Generation Antimalarials” (ACS Infect Dis, 2020).

Among all 69,000 compounds or so, about 8,600 (12%) showed an effect of 50% or more. This excerpt belongs to a sample that is enriched for strong results.

In the assay the test system is Plasmodium berghei. The assay can be described thus: Screen against P. berghei liver stage (PbLuc), transformed with Luciferase, at 10uM. In kind it is functional, HepG2. The settings on record: tested at 10 uM.
Take `COc1ccc(C(C(=O)O)N(C)CCN2CCCC2)c(C)c1` (centres undefined): the INHIBITION came to 52.8%.
The value for `COc1cc(N2C[C@@H]3COC[C@]3(COCc3ccncc3)C2)ncn1` was 34.6%; that for `Cc1nn(C)c(C)c1C1COCCN1C(=O)CC(C)(C)C` (centres undefined) was 62.2%.
As to `CCc1nnsc1C(=O)NC1CCN(c2ccccn2)CC1`, the INHIBITION was -7.9%.
In the case of `O=C1CC[C@H]2[C@H](CCN2C(=O)C2CCCO2)N1Cc1cccnc1` (some centres undefined), the INHIBITION is given as 5.96%.
To `CCS(=O)(=O)N1CCc2cc(C(=O)NC)c(NCC(C)C)nc2CC1` belongs -9.02%; to `COCC(=O)N1CC[C@H]2N(C)CC[C@@]2(C(=O)Nc2ccccc2)CC1`, 3.25%.
For the compound `COc1ccc(CN2CCc3sccc3C2C)cc1CN1CCOCC1` (centres undefined), the INHIBITION turned out to be 52.7%.
For `O=C(C1COc2ccccc2O1)N1Cc2cnn(CCO)c2C1` (centres undefined), the INHIBITION is 13.7%.
For `CCc1ncnc2c1CCN(Cc1ccc3c(c1)OCO3)CC2`, the INHIBITION came to -6.39%.
The value for `COCC(=O)N1CCCC2(CCN(c3cncnc3)C2=O)C1` (centres undefined) was 25.2%; that for `Cc1nc(COc2cccc(C#N)c2)no1` was 54.4%.
For the compound `Cc1cc(CNS(=O)(=O)CCCC#N)ccc1N(C)C`, the INHIBITION is 33.1%.
With `CCCNC(=O)c1nn(CC)cc1NC(=O)c1c(C)nn(C)c1C`, the INHIBITION is recorded as -4.56%.
`Cc1ccc(CN2CCc3c(C(=O)N(C)C)nn(C)c3C2)s1`: the INHIBITION is listed as 8.47%.
For the compound `O=C(CCc1cc(F)ccc1F)NS(=O)(=O)c1ccc2c(c1)OCCO2`, the INHIBITION worked out at 42%.
With `CC(C)N(Cc1ccc(Cl)c(Cl)c1)C(=O)Cn1cncn1`, the INHIBITION is 9.55%.
The value for `O=C(O)c1cccnc1CN1CCCCC1CCc1ccccn1` (centres undefined) was 37.6%.
Regarding `O=C(NCc1ccc(Cl)cc1Cl)NCC1(O)CCSC1` (centres undefined), the INHIBITION worked out at 31.2%.
For the compound `COCCN1CCN(CC(O)c2cc(OC)ccc2OC)CC1` (centres undefined), the INHIBITION was -94.3%.
To `O=C(NC[C@H]1OC[C@@H]2CN(Cc3ccco3)CC[C@@H]21)c1cscn1` belongs -72%; to `CCc1cnc(CCNS(C)(=O)=O)s1`, 48.3%; to `CN(Cc1ccsc1)C(=O)CN1CCOC(Cn2cncn2)C1` (centres undefined), 5.7%.
To `Cc1csc([C@H]2C[C@@H]3CCN(Cc4cc(C)on4)C[C@H]3O2)n1` belongs 64.7%; to `CC1c2ncc(Cn3cncn3)n2CCN1CC1CCOCC1` (centres undefined), -8.28%.
To `COCC1c2c(cnn2CC2CC2)CCN1Cc1cc(C)on1` (centres undefined) belongs 47.1%; to `COCC1CC2(CCN(S(=O)(=O)C3CC3)CC2)CN1c1ncccn1` (centres undefined), 19.5%.
With `c1ccc(Cn2ccnc2CNCC2CCCN2c2cccnn2)cc1` (centres undefined), the INHIBITION was found to be 4.71%.
Turning to `CS(=O)(=O)NCc1nnc2n1CCN(Cc1ccc(F)cc1)C2`, the INHIBITION is reported as 15.9%.
Take `COc1cc(-c2cccc3c2OC(CN)C3)ccc1O` (centres undefined): the INHIBITION was 50.8%.
`COc1ccnc(N2CCN(C(=O)COCC(F)(F)F)CC2)n1`: the INHIBITION is on record as -2.725%.
As for `CC(=O)N1CCCC2(CCN(Cc3ccc(Cl)c(F)c3)C2)C1` (centres undefined), the INHIBITION is given as 13.7%.
The value for `CN1CCN(C(=O)N2CCC3(CCCN(C4CCOCC4)C3=O)C2)CC1` (centres undefined) was -1.15%; that for `Cc1ccc(N2CC3(CCN(Cc4nccn4C)C3)CC2=O)s1` (centres undefined) was 15.9%; that for `CCN(CC)C(CNC(=O)c1cccnc1-n1cncn1)c1ccsc1` (centres undefined) was 21.1%.
As to `CC(=O)NCCNC(=O)NCc1ccc(-n2ccc(C(F)(F)F)n2)cc1`, the INHIBITION worked out at -12.1%.
To `CCc1nc(C2CCCN(c3ncccn3)C2)no1` (centres undefined) belongs -113%; to `Cn1cnc2c1CCN(c1ccnc(-c3ccccc3)n1)C2`, 61.2%; to `c1cnc2c(c1)cc([C@@H]1CCCO1)n2CCN1CCOCC1`, 0.301%.
The value for `N#Cc1cccc(C(=O)N2CCCC(O)(CO)CC2)c1` (centres undefined) was 66.9%.
The value for `CCCNC(=O)CSCc1ccc(S(=O)(=O)N(C)C)o1` was 53.7%; that for `Cc1cc(C)n(Cc2cc(C(=O)N3CCCC3c3nccs3)n[nH]2)n1` (centres undefined) was 10.7%.
Turning to `Cc1cccc(CN2C[C@@H]3OCCN(S(=O)(=O)N(C)C)[C@@H]3C2)c1`, the INHIBITION stood at -7.94%.
Regarding `CC(C)n1ncc2cc(NC(=O)N3CCSCC3)cnc21`, the INHIBITION is recorded as 11.2%.
On to `COc1ccccc1CN(C)C(=O)CN1CC(n2nc(C)cc2C)C1`, for which the INHIBITION is 89.4%.
Take `CN(C)c1ncccc1CNC(=O)NCC(c1cccs1)N(C)C` (centres undefined): the INHIBITION is given as 23.2%.
For `Cc1cc(C)n(C2CCCN(C(=O)Cc3ccc(C#N)cc3)C2)n1` (centres undefined), the INHIBITION came to 29.7%.
The value for `COc1ccc(C)cc1NC(=O)c1coc(C)n1` was 60.9%; that for `O=C1CCNc2cc3c(cc2CN1CC1CC1)OCO3` was 13.1%; that for `COCCC1CCN([C@@H]2c3ccccc3C3(CCNCC3)[C@H]2O)CC1` was 11.6%.
Take `O=S(=O)(CC1CCCN1S(=O)(=O)C1CC1)c1ccccc1` (centres undefined): the INHIBITION is 7.77%.
`CCC=C(C)C(=O)N1CSCC1C(=O)NC1=NCCS1` (centres undefined): the INHIBITION was found to be 7.58%.
The value for `Cn1cc(C(=O)NCc2cn3c(n2)CN(Cc2ccncc2)CC3)cn1` was -4.88%.
The value for `O=C1CCC2(CCCN(C(=O)NCc3ccccc3)CC2)N1` (centres undefined) was 8.74%.
Turning to `CN1CC(=O)N(c2cccc(F)c2)CC12CCN(Cc1ccsc1)C2` (centres undefined), the INHIBITION was 23.6%.
For `CCCc1cc(N2CCC(NC3CCC(O)CC3)CC2)nc(C)n1` (centres undefined), the INHIBITION is given as 2.15%.
For the compound `CCCn1cc(-c2ccnc(NC3CCc4ccccc43)n2)c(C)n1` (centres undefined), the INHIBITION is 82.2%.
The value for `Cc1cc(C(F)(F)F)nn1CC(C)C(=O)NC(C)C` (centres undefined) was 42.4%; that for `CN(C)Cc1cn2c(n1)CN(CC1CCCC1)CC2` was 29%.
The value for `CSc1ccccc1C(=O)N1C[C@@H]2CC[C@H]1CN(C(=O)C1CCC1)C2` was 9.41%.
Take `CN1CCN(Cc2cnc3n2CCN(C(=O)c2ccncc2)C3)CC1`: the INHIBITION is given as 42.7%.
As to `CNc1cc(C2CCCN2C(=O)c2ccc(=O)[nH]n2)ccn1` (centres undefined), the INHIBITION was -7.66%.
For `CN(C)c1cncc(C2CCCN2S(=O)(=O)c2cn(C)cn2)n1` (centres undefined), the INHIBITION is on record as 32.8%.
The value for `Cc1nc2n(n1)CC(Nc1ncnc3c1CCC3)CC2` (centres undefined) was 41.5%; that for `c1cnc(N2C[C@H]3CCC[C@@H](CN4CCCC4)[C@H]3C2)nc1` was 9.97%.
The value for `CN(C)c1cnn(CC(=O)N2Cc3ccccc3C2)c(=O)c1` was 31.4%; that for `Cc1csc(CNCC(C)c2nc3ccccc3o2)n1` (centres undefined) was 48.3%; that for `CC(C)OCCCN(CC(=O)N1CCNCC1)C(=O)c1ccc(F)cc1` was 55.7%.
Take `O=C1NC2(CCN(CC(=O)N3CCOCC3)CC2)Nc2ccccc21`: the INHIBITION was 3.5%.
Consider `CC(C)NC(=O)COc1cccc(-c2nc(C(C)C)no2)c1`, for which the INHIBITION is recorded as 26.8%.
The value for `CN(CC(=O)N(C)C1CCCCC1)Cc1nc2c(cnn2C)c(=O)[nH]1` was 55.4%; that for `Cc1ccc(CN2CCN(Cc3ccc(N(C)C)nc3)CC2=O)cc1C` was 44%.
On to `O=C(NCCN1CCOCC1)c1ccn(-c2ccc3ccccn23)n1`, for which the INHIBITION amounted to 47.2%.
Regarding `CC(c1nnc(-c2ccccc2)o1)N1CCC(Nc2ccccc2)CC1` (centres undefined), the INHIBITION turned out to be 31.5%.
On to `COCCN1C(=O)CO[C@H]2CN(S(=O)(=O)c3ccccc3)C[C@H]21`, for which the INHIBITION was -6.3%.
Take `CN(C)C(=O)CN1CCCC1c1cccc(Cc2ccccc2F)n1` (centres undefined): the INHIBITION is given as 42.6%.
To `O=C(CCC1CCN(C2Cc3ccccc3C2)CC1)NCC1CCCO1` (centres undefined) belongs 25.8%; to `Cc1nnc(CN2CCN(CC(O)c3ccccc3)CC2)o1` (centres undefined), 4.71%; to `CNC(=O)N1C[C@@H]2C[C@H](C(=O)Nc3ccccc3)[C@H](C1)O2`, 62%.
Regarding `COc1cc(CN2CC(=O)N(c3ccc(C)cc3)CC2C)cc(OC)c1` (centres undefined), the INHIBITION is 46.6%.
Turning to `Cc1ccc(OCc2nc(CNCC3CN(C)CCO3)cs2)cc1` (centres undefined), the INHIBITION stood at -45.6%.
The value for `CNc1ncc(-c2ccc(NC(=O)[C@@H]3CCCCN3)cc2)cn1` was 4.08%; that for `Cc1cnc(N2CCC3(CC2)CCN(c2cncnc2)C3=O)nc1` was 40.8%.
To `Cc1nc(C2CN(C)CCO2)cc(N2CCC(CO)CC2)n1` (centres undefined) belongs 32.8%; to `N#Cc1c(N)nc2c(c1-c1cnc(N3CCCC3)nc1)COCC2`, -10.7%.
With `Cc1cnc(C)c(-c2cc(O)c3c(c2)CN(Cc2nccs2)CCO3)n1`, the INHIBITION is listed as -16.9%.
For the compound `Cc1oncc1C(=O)N1CC[C@H]2[C@H](C[C@@H](CN3CCCC3)N2C)C1`, the INHIBITION was 16.6%.
The value for `CC(C)(O)CN1CCN(C(=O)c2ccc3c(c2)COC3)CC1` was -1.14%; that for `O=C(Nc1cccc(N2CCOCC2)c1)N[C@H](CO)c1ccccc1` was 51.8%.
As for `Nc1ccnc(N2CCC(c3nccn3CC3CC3)CC2)n1`, the INHIBITION was found to be -16.3%.
With `CN(C)c1cc2c(nn1)CCN(C(=O)Cc1ccc3c(c1)CCC3)C2`, the INHIBITION worked out at 5.8%.
Consider `CN(C)S(=O)(=O)N1CC[C@]2(O)CCN(CCc3cccc(F)c3)C[C@@H]2C1`, for which the INHIBITION is recorded as 3.96%.
Regarding `COc1ncccc1CNCc1c(C(C)C)nn(C)c1Cl`, the INHIBITION is given as 21.7%.
The value for `CCc1ccc(C2CCCN2C(=O)CNC(=O)CCC(C)C)o1` (centres undefined) was 64.8%; that for `Cc1noc([C@@H]2CC[C@@H]3[C@@H](CCN3S(C)(=O)=O)O2)n1` was -10.3%.
The value for `Cc1cc(Oc2ccccc2)nc(C2CCCCN2)n1` (centres undefined) was 16.5%.
To `Cc1cc(NC(=O)CN(CC(C)O)c2ccccc2)on1` (centres undefined) belongs 51.3%.
Turning to `COc1ccc(C(=O)NCCCOC(C)c2ccccc2)c(OC)c1` (centres undefined), the INHIBITION is reported as 84.4%.
As for `CCn1ccnc1C1CCN(C(=O)C(O)c2ccc(Cl)cc2)CC1` (centres undefined), the INHIBITION is given as 6.66%.
To `CCC(C)(CC(=O)O)NC(=O)Cc1ccccc1Br` (centres undefined) belongs -49.7%; to `Cc1cccc(CN2CCc3[nH]nc(C(=O)N(C)C)c3C2)n1`, -45.5%.
The value for `CCn1cc(C(=O)N(C)[C@@H]2CC[C@@H](N3CCCC3)[C@@H]2O)c(C)n1` was 12.335%; that for `c1cncc(N2CCCC3(CCN(CCN4CCCC4)CC3)C2)c1` was -26.1%.
`O=C(c1ccccc1)N1CCC2(CC1)CC(Oc1ccccc1)CO2` (centres undefined): the INHIBITION amounted to 52%.
Regarding `O=C(C1SCCc2sccc21)N1CCC(O)CC1` (centres undefined), the INHIBITION came to 20.1%.
Regarding `CC(C)c1cnc(CN(C)C2CCN(CCCc3cnn(C)c3)C2)o1` (centres undefined), the INHIBITION was -7.31%.
For `C[C@@H]1CN(C2CCCCC2)CC[C@@]1(O)C1CCOCC1`, the INHIBITION turned out to be 57.7%.
To `Cc1nc(N2CCOCC2)ncc1-c1cc(O)nc(N2CCCCC2)n1` belongs 20.9%; to `CNC(=O)c1ccc(C2CN(C(=O)c3scnc3C)CCO2)nc1` (centres undefined), -5.71%.
